# Source: PubChem BioAssay (EPA / NIEHS)
# Values joined by “and” are separate entries in the source; they are usually repeats but may differ in a detail not shown here. Equal entries are not always repeated. Records with an inconclusive call do not appear. A structure can be active in one record and inactive in another. Active and inactive are the calls of the source. Rule for the calls, unless noted: active = hit-call score of the fitted dose curve at least 0.9, where 1 is the maximum; inconclusive = response in the unintended direction; inactive = score below 0.9.
# Molecular target: Androgen receptor (Homo sapiens) (UniProt P10275)
# Sequence (P10275 whole entry, looked up): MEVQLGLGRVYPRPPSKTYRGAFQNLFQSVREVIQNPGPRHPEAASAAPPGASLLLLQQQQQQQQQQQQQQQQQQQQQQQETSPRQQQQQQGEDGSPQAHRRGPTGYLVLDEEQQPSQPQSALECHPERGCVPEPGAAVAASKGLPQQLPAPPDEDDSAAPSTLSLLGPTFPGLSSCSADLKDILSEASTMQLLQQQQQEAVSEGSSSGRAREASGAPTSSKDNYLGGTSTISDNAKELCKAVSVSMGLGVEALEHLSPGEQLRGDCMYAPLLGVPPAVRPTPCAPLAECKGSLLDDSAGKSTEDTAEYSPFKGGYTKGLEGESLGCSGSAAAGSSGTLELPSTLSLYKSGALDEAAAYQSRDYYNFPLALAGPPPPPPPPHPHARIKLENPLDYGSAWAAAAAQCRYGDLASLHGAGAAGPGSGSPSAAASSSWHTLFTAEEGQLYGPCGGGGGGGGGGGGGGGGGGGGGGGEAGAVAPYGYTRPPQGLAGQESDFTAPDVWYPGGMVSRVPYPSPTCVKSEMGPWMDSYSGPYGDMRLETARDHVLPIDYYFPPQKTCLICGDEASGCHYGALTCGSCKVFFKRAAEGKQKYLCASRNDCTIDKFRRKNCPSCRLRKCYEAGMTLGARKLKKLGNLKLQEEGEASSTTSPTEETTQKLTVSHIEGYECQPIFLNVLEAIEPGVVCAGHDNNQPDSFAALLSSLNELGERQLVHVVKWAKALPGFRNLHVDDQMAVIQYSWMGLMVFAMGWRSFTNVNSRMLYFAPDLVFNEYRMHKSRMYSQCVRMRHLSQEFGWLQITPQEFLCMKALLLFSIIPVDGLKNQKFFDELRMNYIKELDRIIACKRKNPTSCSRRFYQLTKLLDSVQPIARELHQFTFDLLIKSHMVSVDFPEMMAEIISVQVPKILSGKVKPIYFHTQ
# Test: ATG_AR_TRANS: Attagene TRANS-FACTORIAL HepG2 Assay for human Androgen Receptor (AR) (AID 2282973)
# Details: HepG2 Attagene TRANS-FACTORIAL AR reporter transcription
# Summary of the method: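 HepG2 cells transiently transfected with AR-Gal4 chimera and GAL4-UAS reporter units; chemical exposure 24 h. Reporter mRNA quantified by RT-PCR with fluorescent labelling and capillary electrophoresis; gain-of-signal fitted against DMSO.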
row,Compound,outcome
1,O=S(=O)(OCC(F)(F)F)C(F)(F)C(F)(F)C(F)(F)C(F)(F)F,inactive
2,CCN(CCO)S(=O)(=O)C(F)(F)C(F)(F)C(F)(F)C(F)(F)C(F)(F)C(F)(F)C(F)(F)C(F)(F)F,inactive
3,FC(F)(F)C(F)(F)C(F)(F)C(F)(F)C(F)(F)C(F)(F)C(F)(F)I,inactive
4,OCCCC(F)(F)C(F)(F)C(F)(F)C(F)(F)C(F)(F)C(F)(F)C(F)(F)C(F)(F)F,inactive
5,C=C(C)C(=O)OCCC(F)(F)C(F)(F)C(F)(F)C(F)(F)C(F)(C(F)(F)F)C(F)(F)F,inactive
6,FC(F)C(F)(F)COCC1CO1 (stereo not drawn),inactive
7,O=C(O)C(F)(OC(F)(F)C(F)(OC(F)(F)C(F)(F)C(F)(F)F)C(F)(F)F)C(F)(F)F (stereo not drawn),inactive
8,FC(F)(F)C(F)(F)C(F)(F)C(F)(F)C(F)(F)CCI,inactive
9,FC(F)(F)C(F)(F)C(F)(F)C(F)(F)C(F)(F)C(F)(F)C(F)(F)C(F)(F)CCS,inactive
10,C[N+](C)(C)CCCNS(=O)(=O)C(F)(F)C(F)(F)C(F)(F)C(F)(F)C(F)(F)C(F)(F)C(F)(F)C(F)(F)F,inactive
11,O=S(=O)(OCC(F)F)C(F)(F)F,inactive
12,FC(F)=C(F)C(F)(F)C(F)(F)C(F)(F)C(F)(F)C(F)(F)C(F)(F)F,inactive
13,FC(F)(F)C(F)(F)C(F)(F)CC1CO1 (stereo not drawn),inactive
14,COC(F)(C(F)F)C(F)(F)F (stereo not drawn),inactive
15,FC(F)(F)C(F)(F)CNCC(F)(F)C(F)(F)F,inactive
16,NC(=O)C(F)(F)C(F)(F)C(F)(F)C(F)(F)C(N)=O,inactive
17,OCCCCC(F)(F)C(F)(F)C(F)(F)C(F)(F)F,inactive
18,OCC(F)(F)C(F)(F)C(F)(F)CO,inactive
19,C=C(C)C(=O)OCC(F)(F)C(F)(F)C(F)(F)F,inactive

# Molecular target: Cytochrome P450 2C18 (Homo sapiens) (UniProt P33260)
# Sequence (P33260 whole entry, looked up): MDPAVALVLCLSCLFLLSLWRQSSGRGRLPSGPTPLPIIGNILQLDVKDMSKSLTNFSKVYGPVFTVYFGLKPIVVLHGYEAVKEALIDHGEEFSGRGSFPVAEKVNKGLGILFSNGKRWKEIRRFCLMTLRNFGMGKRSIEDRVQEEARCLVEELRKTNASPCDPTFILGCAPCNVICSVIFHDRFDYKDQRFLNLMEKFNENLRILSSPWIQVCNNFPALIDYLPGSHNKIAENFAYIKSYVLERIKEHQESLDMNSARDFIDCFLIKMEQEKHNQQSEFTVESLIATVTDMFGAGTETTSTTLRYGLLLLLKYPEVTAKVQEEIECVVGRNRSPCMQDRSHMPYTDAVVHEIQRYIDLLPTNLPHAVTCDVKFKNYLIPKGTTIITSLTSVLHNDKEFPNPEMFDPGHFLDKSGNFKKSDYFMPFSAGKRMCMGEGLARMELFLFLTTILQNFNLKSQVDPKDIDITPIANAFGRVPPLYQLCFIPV
# Test: NVS_ADME_hCYP2C18: NovaScreen (NVS) CYP450-related Enzyme Activity (ADME) Assay for human CYP2C18 (AID 2283103; active = hit-call score of the fitted dose curve at least 0.9, where 1 is the maximum; inactive = score below 0.9)
# Details: not given
# Summary of the method: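 Enzyme activity measured by fluorescence 0.5 h after compound addition, using recombinant CYP2C18 and a specific substrate. Actives from duplicate 10 uM screening were retested in concentration series (top 20 uM); acetonitrile served as negative baseline.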
Compound,AC50,outcome
C=CCOC(Cn1ccnc1)c1ccc(Cl)cc1Cl (stereo not drawn),0.427 µM (active),
CC(C)(C)[C@@H](O)[C@@H](Cc1ccc(Cl)cc1)n1cncn1,5.35 µM (active),
C#C[C@]1(O)CC[C@H]2[C@@H]3CCc4cc(O)ccc4[C@H]3CC[C@@]21C,1.46 µM (active) and 1.72 µM (active),inactive
S=C(S)NCCNC(=S)S.[Mn+2].[S-]C([S-])=NCCN=C([S-])[S-].[Zn+2],,inactive
CCCCC(CC)COC(=O)c1ccccc1C(=O)O (stereo not drawn),,inactive
CCOC(=O)NCCOc1ccc(Oc2ccccc2)cc1,4.5 µM (active),
CSC(=O)c1cccc2nnsc12,3.8 µM (active),
S=C([S-])NCCNC(=S)[S-].[Mn+2],10 µM (active),
CC(=O)[C@H]1CC[C@H]2[C@@H]3CCC4=CC(=O)CC[C@]4(C)[C@H]3CC[C@]12C,7.03 µM (active) and 2.27 µM (active),inactive
CCCCCOC(=O)COc1cc(N2C(=O)C3=C(CCCC3)C2=O)c(F)cc1Cl,,inactive
CC(=O)O[C@]1(C(C)=O)CC[C@H]2[C@@H]3C=C(Cl)C4=CC(=O)[C@@H]5C[C@@H]5[C@]4(C)[C@H]3CC[C@@]21C,6.86 µM (active),inactive
Oc1ccc(C(c2ccc(O)cc2)C(Cl)(Cl)Cl)cc1,0.668 µM (active),
C#CCOC(=O)[C@@H](C)Oc1ccc(Oc2ncc(Cl)cc2F)cc1,2.13 µM (active),
CCCCC(CC)CN1C(=O)C2C3C=CC(C3)C2C1=O (stereo not drawn),4.81 µM (active),
C[C@]12CC[C@@H]3c4ccc(O)cc4CC[C@H]3[C@@H]1CC[C@@H]2O,9.57 µM (active),

# Molecular target: human CYP4F12, CYP4F12 (gene 66002) (UniProt Q9HCS2)
# Sequence (Q9HCS2 whole entry, looked up): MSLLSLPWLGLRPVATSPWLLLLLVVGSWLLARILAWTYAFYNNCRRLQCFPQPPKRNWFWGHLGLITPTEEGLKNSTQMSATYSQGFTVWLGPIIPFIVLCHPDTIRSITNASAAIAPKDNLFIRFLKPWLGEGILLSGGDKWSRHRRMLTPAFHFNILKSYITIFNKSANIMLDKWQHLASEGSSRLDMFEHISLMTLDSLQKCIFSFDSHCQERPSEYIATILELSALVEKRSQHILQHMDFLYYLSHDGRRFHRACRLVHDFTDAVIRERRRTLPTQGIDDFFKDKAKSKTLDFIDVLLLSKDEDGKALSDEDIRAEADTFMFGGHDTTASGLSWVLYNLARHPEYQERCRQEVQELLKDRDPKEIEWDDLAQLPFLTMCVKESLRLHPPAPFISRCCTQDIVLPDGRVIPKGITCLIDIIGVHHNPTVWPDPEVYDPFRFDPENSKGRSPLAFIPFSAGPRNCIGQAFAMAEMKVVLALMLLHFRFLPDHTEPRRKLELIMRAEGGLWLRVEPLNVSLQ
# Test: NVS_ADME_hCYP4F12: NovaScreen (NVS) CYP450-related Enzyme Activity (ADME) Assay for human CYP4F12 (AID 2283111)
# Details: not given
# Summary of the method: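 Recombinant enzyme with a fluorescent substrate, signal read at 0.5 h post-dose; activity loss analysed relative to acetonitrile. Compounds first run in duplicate at 10 uM, with follow-up concentration-response testing of actives.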
Compound,AC50,outcome
CC1=CC(=O)/C(=C(/C)O)C(=O)O1,1.52 µM (active),
O=C1NC(=O)C(c2ccccc2)(c2ccccc2)N1,,inactive
S=C(S)NCCNC(=S)S.[Mn+2].[S-]C([S-])=NCCN=C([S-])[S-].[Zn+2],,inactive
CCCCC(CC)COC(=O)c1ccccc1C(=O)O (stereo not drawn),,inactive
Cc1ccccc1Cl,7.95 µM (active),
CC(=O)[C@H]1CC[C@H]2[C@@H]3CCC4=CC(=O)CC[C@]4(C)[C@H]3CC[C@]12C,,inactive
Oc1ccc(C(c2ccc(O)cc2)C(Cl)(Cl)Cl)cc1,0.615 µM (active),
C[C@]12CC[C@@H]3c4ccc(O)cc4CC[C@H]3[C@@H]1CC[C@@H]2O,,inactive

# System: rat CYP2B1, gene 24300
# Test: NVS_ADME_rCYP2B1: NovaScreen (NVS) CYP450-related Enzyme Activity (ADME) Assay for rat CYP2B1 (AID 2283117)
# Details: not given
# Summary of the method: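 Cell-free fluorescence enzyme assay, recombinant rat CYP2B1, 0.75 h after dosing. Single-concentration duplicates at 10 uM preceded concentration series (max 20 uM) for actives; acetonitrile as negative-control baseline.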
Compound,AC50,outcome
C=CCOC(Cn1ccnc1)c1ccc(Cl)cc1Cl (stereo not drawn),0.0108 µM (active),
CC(C)(C)[C@@H](O)[C@@H](Cc1ccc(Cl)cc1)n1cncn1,1.35 µM (active),
C#C[C@]1(O)CC[C@H]2[C@@H]3CCc4cc(O)ccc4[C@H]3CC[C@@]21C,2.5 µM (active) and 4.16 µM (active) and 1.77 µM (active),
CC(=O)[C@H]1CC[C@H]2[C@@H]3CCC4=CC(=O)CC[C@]4(C)[C@H]3CC[C@]12C,,inactive
CC(=O)O[C@]1(C(C)=O)CC[C@H]2[C@@H]3C=C(Cl)C4=CC(=O)[C@@H]5C[C@@H]5[C@]4(C)[C@H]3CC[C@@]21C,,inactive
Oc1ccc(C(c2ccc(O)cc2)C(Cl)(Cl)Cl)cc1,9.18 µM (active),
C#CCOC(=O)[C@@H](C)Oc1ccc(Oc2ncc(Cl)cc2F)cc1,1.36 µM (active),
C[C@]12CC[C@@H]3c4ccc(O)cc4CC[C@H]3[C@@H]1CC[C@@H]2O,14.1 µM (active),
